Experimental data from PubChem BioAssay (Tox21).
Unmarked numbers belong to inactive results. Active and inactive are the calls of the source. Calls come from the whole dose curve; as a rule, active = well fitted curve in the direction sought with a large enough effect in the repeat runs; inconclusive = weak or mixed curves; inactive = flat fitted curve, though single readings scatter. Positions of bridges follow the written chain, without caps; N, C: chain ends. Residues, ends and D or L forms follow the SMILES beside them.

Experiment: qHTS assay to test for compound auto fluorescence at 590 nm (red) in HepG2 cell free culture (AID 720684)
Conditions: cell-free medium autofluorescence, red 540/590 nm; series mostly up to 46 µM; fluorescence, % of Rose Bengal: at the top concentration
From the text: U.S. Tox21 Program National Center for Advancing Translational Sciences [NCATS] NIH Chemical Genomics Center [NCGC] U.S. Environmental Protection Agency [EPA] National Institutes of Environmental Health Sciences [NIEHS] National Toxicology Program [NTP] U.S. Food and Drug Administration [FDA] Tox21 Assay Overview: Compound auto fluorescence often interferes with screening of the compound library against various biological targets and signaling pathways. Some of these compounds may have fluorophoric properties. Such properties may interfere with the assay outputs resulting in false positives and/or negatives. To decrease such complications and ensure the compound activities are relevant in terms of biological response, the Tox21 10K compound library was screened for auto fluorescence. From the fluorophores used as reporter signals in our screening assays, the auto fluorescence equivalencies of compounds against three fluorophores have been evaluated: Triamterene, Fluorescein and Rose Bengal sodium for blue, green and red fluorescence, respectively. The fluorescence intensities were measured using Excitation/Emission wavelengths at 405/460nm, 485/535nm and 540/590nm for blue, green and red labels, respectively. This assay includes the red fluorescence data.
Tox21 Assay Protocol Summary: 5 uL of culture medium (MEM containing 10% FBS) per well was dispensed into black wall/clear bottom 1536-well plates using a Multidrop Combi Dispenser (ThermoFisher Scientific, Waltham, MA). After 23 nL compound or DMSO vehicle was transferred into assay plate by a pintool work station (Kalypsys, San Diego, CA), fluorescence intensities in the assay plates were measured by an Envision (PerkinElmer, Shelton, CT) plate reader using three labels for measuring blue, green and red fluorescence at […] 460, 535 and 590nm respectively.
% is set by controls: 0 for no effect and ±100 for the full control effect.

| Structure (SMILES) | fluorescence, % of Rose Bengal | Potency |
| --- | --- | --- |
| CCCOc1cc(N)ccc1C(=O)OCCN(CC)CC | 0.288% [at 18.6 µM] |  |
| CCN(CC)CCC(=O)N1c2ccccc2Sc2ccc(Cl)cc21 | -0.0405% |  |
| CCOC(=O)C1=C(COCCN)NC(C)=C(C(=O)OC)C1c1ccccc1Cl (stereo not given) |  | inactive |
| CC1=C(C(=O)OCCN(Cc2ccccc2)c2ccccc2)C(c2cccc([N+](=O)[O-])c2)C(P2(=O)OCC(C)(C)CO2)=C(C)N1 (stereo not given) | -0.09% |  |
| CCN(CC)CCOC(=O)c1ccc(N)cc1Cl | -0.0163% |  |
| CN1CCC(CN2c3ccccc3Sc3ccccc32)C1 (stereo not given) | 0.0897% |  |
| CCN(CC)c1ccc(N=Nc2ccc(S(=O)(=O)N(C)C)cc2)c(S(=O)(=O)NCC[n+]2ccccc2)c1 | -0.134% |  |
| Clc1ccc(COC(Cn2ccnc2)c2ccc(Cl)cc2Cl)c(Cl)c1 (stereo not given) | 0.072% [at 18.6 µM] |  |
| CC[C@@]1(O)C[C@H](O[C@H]2C[C@H](N(C)C)[C@H](O[C@H]3C[C@H](O)[C@H](O[C@H]4CCC(=O)[C@H](C)O4)[C@H](C)O3)[C@H](C)O2)c2c(cc3c(c2O)C(=O)c2c(O)cccc2C3=O)[C@H]1C(=O)OC | 1.09% |  |
| CC(C)CN(C[C@@H](O)[C@H](Cc1ccccc1)NC(=O)O[C@@H]1CCOC1)S(=O)(=O)c1ccc(N)cc1 | 0.576% |  |
| Cc1cccc(C)c1Nc1ncccc1C(=O)O | -0.0833% |  |
| O=C(O)c1cccc(/C=C2/C[C@@H]3[C@@H](/C=C/[C@@H](O)C4CCCCC4)[C@H](O)C[C@@H]3O2)c1 | 0.419% |  |
| CO[C@@H]1[C@@H](O[C@@H]2O[C@H](C)[C@@H](O[C@H]3C[C@@](C)(O)[C@@H](OC(=O)CC(C)C)[C@H](C)O3)[C@H](N(C)C)[C@H]2O)[C@@H](CC=O)C[C@@H](C)[C@@H](O)/C=C/C=C/C[C@@H](C)OC(=O)C[C@H]1O |  | inactive |
| CNC[C@@H]1CC[C@@H](N)[C@@H](O[C@H]2[C@H](O)[C@@H](O[C@H]3OC[C@](C)(O)[C@H](NC)[C@H]3O)[C@H](N)C[C@@H]2N)O1 | -0.104% |  |
| C[C@H]1C[C@@H]2[C@H]([C@@H](O)C[C@@]3(C)[C@H]2CC[C@]3(O)C(=O)COC(=O)CCC(=O)O)[C@@]2(C)C=CC(=O)C=C12 | 0.292% |  |
| FC(F)(F)C(F)(F)C(F)(F)C(F)(F)C(F)(F)C(F)(F)F | 0.0816% |  |
| NCCCC[C@H](NC(=O)[C@@H]1CCCN1C(=O)[C@@H]1CSSC[C@H](NC(=O)CNC(=O)CNC(=O)CN)C(=O)N[C@@H](Cc2ccc(O)cc2)C(=O)N[C@@H](Cc2ccccc2)C(=O)N[C@@H](CCC(N)=O)C(=O)N[C@@H](CC(N)=O)C(=O)N1)C(=O)NCC(N)=O (H-GGGCYFQNCPKG-NH2; disulfide 4-9) | 0.193% |  |
| CC(=O)Nc1ccc(NC(=S)NC(=O)c2ccc(C(C)(C)C)cc2)cc1 | -0.256% |  |
| O=C(Nc1ccc(Br)cc1)c1cc(Br)c(Br)s1 | -0.0008% |  |
| N[C@@H](C(=O)N[C@@H]1C(=O)N2C(C(=O)O)=C(Cl)CC[C@H]12)c1ccccc1 | -0.0503% |  |

| Structure (SMILES) | fluorescence, % of Rose Bengal | Potency |
| --- | --- | --- |
| Cc1cccc(Nc2ncccc2C(=O)O)c1C | 0.0334% |  |
| CCCCCCCCCCCCCCCC(=O)OC[C@@H](NC(=O)C(Cl)Cl)[C@H](O)c1ccc([N+](=O)[O-])cc1 | -0.0836% |  |
| CC(Oc1ccccc1)C(=O)N[C@@H]1C(=O)N2[C@@H]1SC(C)(C)[C@@H]2C(=O)O (stereo not given in full) | -0.436% [at 18.6 µM] |  |
| CN=C(NC)NCc1ccccc1 | -0.247% |  |
| CCN(CC)CCCC(C)Nc1cc(/C=C/c2ccccc2Cl)nc2cc(Cl)ccc12 (stereo not given) | -0.152% |  |
| Nc1nc2[nH]cc(CCc3ccc(C(=O)N[C@@H](CCC(=O)O)C(=O)O)cc3)c2c(=O)[nH]1 | 0.0064% |  |
| CC1(C)C(\C=C/C=C\C=C/C=C2/N(CCCCS(=O)(=O)O)c3ccc4ccccc4c3C2(C)C)=[N+](CCCCS(=O)(=O)[O-])c2ccc3ccccc3c21 | 0.491% |  |
| CCCCCCCCCCCCCCCCCCCCCC(=O)Nc1ccn([C@@H]2O[C@H](CO)[C@@H](O)[C@@H]2O)c(=O)n1 | 0.0548% |  |
| COc1c(O[C@@H]2O[C@H](CO)[C@@H](O)[C@H](O)[C@H]2O)cc2c(c1OC)-c1ccc(SC)c(=O)cc1[C@@H](NC(C)=O)CC2 | -0.0166% [at 18.6 µM] |  |
| CC(C)[C@H](N)C(=O)OCC(CO)OCn1cnc2c(=O)[nH]c(N)nc21 (stereo not given in full) | 0.0611% |  |
| NC(=O)c1ccc[n+]([C@@H]2O[C@H](COP(=O)([O-])OP(=O)(O)OC[C@H]3O[C@@H](n4cnc5c(N)ncnc54)[C@H](O)[C@@H]3O)[C@@H](O)[C@H]2O)c1 | -0.438% [at 18.6 µM] |  |
| CC(=O)Nc1c(I)c(C(=O)O)c(I)c(N(C)C(C)=O)c1I | -0.0089% |  |
| CCCCCCCCCCCCCCCCCC[N+](C)(C)CCC[Si](OC)(OC)OC | 0.0233% |  |
| CC(C)CCCC(C)NC(C)C (stereo not given) | 0.0137% |  |
| NC(N)=NCC1COc2ccccc2O1 (stereo not given) | -0.139% |  |
| C[C@]12C=CC(=O)N[C@@H]1CC[C@@H]1[C@@H]2CC[C@]2(C)[C@@H](C(=O)Nc3cc(C(F)(F)F)ccc3C(F)(F)F)CC[C@@H]12 | 0.0056% |  |
| Clc1cc(Cl)c(OCC#CI)cc1Cl | -0.0959% |  |
| C[C@@H]1C[C@H]2[C@@H]3CCC4=CC(=O)C=C[C@]4(C)[C@@]3(F)[C@@H](O)C[C@]2(C)[C@@]1(O)C(=O)COC(=O)c1cccc(S(=O)(=O)O)c1 | -0.109% |  |
| CC(=O)Oc1cccc(C(=O)O)c1OC(C)=O | 0.0683% |  |
| CCCCCCCCCCCCCCCCCCCCCCO | -0.114% |  |
